Among all 410,000 compounds or so, about 18,000 (4.4%) were called active. Not shown: some 7% with an inconclusive outcome. What follows is part of a selection rich in actives, with near analogues and random picks from the rest. Values without a mark were called inactive. No stated cut-off is given here; in the data, active means activity change below about -60%; inconclusive means no clear call, values can overlap the other calls; inactive means above about -39%.
On the % scale 0 is the no-effect control and ±100 the full control effect.

The test in a line: qHTS Assay for inhibitors of the human cytomegalovirus (HCMV). The conditions noted are these: HFF cells, HCMV-luciferase reporter, 72 h; at 57.5 µM; stronger effect = lower value. The gist of the method: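 HFF cells seeded 16 h at 37C, treated with compounds, infected with luciferase-reporter HCMV at MOI 1 PFU/cell; luciferase read at 72 h post infection, normalized to buffer-only and Salinomycin controls.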
For the molecule `O=S(=O)(NCC1CN(S(=O)(=O)c2ccc3c(c2)OCCO3)C1)c1c(F)cccc1F`, the activity change, negative = inhibition was -3.7%.
For `Cc1ccc(CC2CC(=O)N(c3nc(C)cc(C)n3)C2=O)cc1` (centres undefined), the activity change, negative = inhibition was -6.32%.
As for `CCOC(=O)Cc1csc(NC(=O)CN(C)S(=O)(=O)c2ccc3c(c2)CCC(=O)N3)n1`, the activity change, negative = inhibition is 14.5%.
As for `Cc1c(CC(=O)NCC(=O)NCC(=O)O)c(=O)oc2cc3oc4c(c3cc12)CCCC4`, the figure is -60.9% (active); as for `Cc1[nH]c2ccccc2c1C(=O)CN1CC(C)CC(C)C1` (centres undefined), 9.64%; as for `COc1cccc(C(O)c2nc(-c3ccc(C)c(C)c3)cs2)c1` (centres undefined), -60.7% (active).
Turning to `CC(C)(C)c1ccc(C(=O)NCC(c2ccc(Cl)cc2)N2CCOCC2)cc1` (centres undefined), the activity change, negative = inhibition is -1.98%.
For the molecule `COc1cc2ccccc2cc1C(=O)Nc1cccc(-c2nc3ccccc3o2)c1`, the activity change, negative = inhibition is -27.9%.
Next, `Cc1c(C)n(Cc2ccc(Cl)cc2)c2ccc(C(=O)NCCc3ccc(S(N)(=O)=O)cc3)cc12`: 0%.
As for `COc1ccc(S(=O)(=O)N2CCc3ccccc32)cc1C(=O)Nc1cc(S(C)(=O)=O)ccc1Cl`, the figure is -62.7% (active); as for `Cc1ccc(S(=O)(=O)N(C)C)cc1NC(=O)c1ccc(-n2cncn2)c([N+](=O)[O-])c1`, -7.42%; as for `CCN(CCCNC(=O)c1c(C)oc2ncn(CC(C)C)c(=O)c12)Cc1ccccc1`, -5.33%.
As for `C/C(=N\OCC(=O)Nc1ccc(Br)cc1)c1cccs1`, the figure is -6.56%.
Take `O=C(NC1CCN(Cc2ccccc2)CC1)c1cc(Br)c(Br)[nH]1`: the activity change, negative = inhibition was -22.7%.
Turning to `CC(=O)Nc1ccc(C(=O)OCC(=O)Nc2ccc([N+](=O)[O-])cc2C(F)(F)F)cc1`, the activity change, negative = inhibition was -34.7%.
Next, `O=C(CCn1c(=O)c2sccc2n(Cc2ccc(F)cc2)c1=O)NCc1ccc2c(c1)OCO2`: 14.2%; `COc1ccc(CN(Cc2ccco2)S(=O)(=O)c2ccc(S(=O)(=O)N3CCCC3)cc2)cc1`: -62% (active); `Cn1c(=O)c2c(SCC(=O)NCC3CCCO3)nc(-c3ccccc3F)nc2n(C)c1=O` (centres undefined): -4.16%.
As for `COC(=O)c1cc(S(=O)(=O)N2CCN(c3cc(Cl)ccc3C)CC2)c[nH]1`, the figure is -37%; as for `COc1cc(C=C(OC(C)=O)c2ccc3c(c2)OCO3)cc(OC)c1OC`, 62.8%; as for `Cc1ccc(NC(=O)c2ccc(S(=O)(=O)NCC3CCCO3)cc2)cc1C` (centres undefined), 0.647%.
`CCc1ccccc1N1CC(c2nc3ccccc3n2CCCCOc2ccccc2)CC1=O` (centres undefined): the activity change, negative = inhibition was -4.32%.
Next, `CCOC(=O)N1CCN(C(=O)C2CCN(S(=O)(=O)c3cc(Cl)ccc3OCC)CC2)CC1`: -87% (active); `COC(=O)C(O)(c1ccc(NC(=O)c2ccco2)c(OC)c1)C(F)(F)F` (centres undefined): 14.6%.
Next, `CCCCCn1c(=O)[nH]c2cc(C(=O)Nc3ccc(F)cc3)ccc2c1=O`: 3.61%.
`COCCNC(=O)CSc1c(C)cnc2c1c(=O)n(C)c(=O)n2C`: the activity change, negative = inhibition is 8.83%.
Take `Cc1ccc(C)c(NC(=O)c2ccc(OC(=O)c3ccco3)cc2)c1`: the activity change, negative = inhibition is 71.3%.
Turning to `Cc1ccc2sc(N(Cc3cccnc3)C(=O)C3COc4ccccc4O3)nc2c1C` (centres undefined), the activity change, negative = inhibition is 0%.
On to `CC(C)(C)OC(=O)C[C@H]1C/C=C\C[C@@H](CC(=O)N[C@H](CO)Cc2ccccc2)C(=O)NC[C@@H](c2ccccc2)OC1=O`, for which the activity change, negative = inhibition was -8.79%.
As for `COc1cc(CNC(=O)c2cc3n(n2)CCCN(Cc2cccc(F)c2)C3=O)cc(OC)c1OC`, the figure is -12.3%.
Regarding `Cc1nn2c(=O)cc(COC(=O)CNC(=O)c3ccc(F)cc3)nc2s1`, the activity change, negative = inhibition is -0.933%.
Next, `CC1(C(=O)NS(=O)(=O)c2cccs2)CCN1C(=O)Cc1ccc(-c2ccccc2)cc1` (centres undefined): -1.93%; `Cc1ccc(NC(=O)CC2C(=O)N(Cc3ccccc3)C(=S)N2NC(=O)c2cccc(F)c2)c(C)c1` (centres undefined): -70.8% (active); `Cc1ccc(C(=O)NNC(=O)c2ccncc2)cc1S(=O)(=O)N1CCCCC1`: -15.8%.
Consider `CCOC(=O)c1nnn(CC(=O)NC(=O)Nc2ccccc2F)c1C(=O)OCC`, for which the activity change, negative = inhibition is 11.6%.
In the case of `CCCCOc1ccc(C(=O)NCC(=O)OCC(=O)c2c(N)n(C)c(=O)n(C)c2=O)cc1`, the activity change, negative = inhibition was -28.8%.
Next, `NS(=O)(=O)c1ccc(CCNC(=O)c2ccc(Cl)c(S(=O)(=O)N3CCCCCC3)c2)cc1`: -69.2% (active).
As for `O=C(CSc1cccc[n+]1[O-])NCCCc1ccccc1`, the figure is -39.5%.
For `CCC(C)(C)NC(=O)CN(Cc1cccs1)C(=O)CNS(=O)(=O)c1ccc(F)cc1`, the activity change, negative = inhibition is -8.36%.
Turning to `COc1ccc(NC(=O)CSc2nc3ccccc3[nH]2)cc1`, the activity change, negative = inhibition was 2.79%.
As for `NS(=O)(=O)c1ccc(CCNC(=O)CCCCCn2c(=O)[nH]c3ccccc3c2=O)cc1`, the figure is 34%; as for `CC(=O)Nc1ccc(S(=O)(=O)N2CCN(CCCOc3cc(C)ccc3C)CC2)cc1`, -65.9% (active); as for `COc1ccc(CCNC(=O)c2cc(=O)c3c(C)cc(C)cc3o2)cc1OC`, -6.54%.
Next, `CCCCN1C(=O)c2[nH]nc(-c3ccccc3O)c2C1c1cccc(OCc2ccccc2)c1` (centres undefined): -19%; `O=C(Cc1ccccc1)N1CCN(C2CCCCCC2)CC1`: 31.1%.
Next, `CCOc1ccc(N2C(=O)CC(N(CCc3ccc(OC)c(OC)c3)C(=S)Nc3ccccc3)C2=O)cc1` (centres undefined): -67.5% (active).
As for `CCc1nnc(NC(=O)CSc2nnc(COc3ccc(C#N)cc3)n2-c2ccccc2)s1`, the activity change, negative = inhibition was 42.5%.
Next, `CC1(c2cccc([N+](=O)[O-])c2)CC(C)(C)N(C(=O)c2ccccc2)c2ccccc21` (centres undefined): -23.1%.
As for `O=C(CN1CCN(C(=S)NC2CCCC2)CC1)Nc1ccc(Oc2ccccc2)cc1`, the figure is -79.5% (active); as for `CCn1c(C(C)NC(=O)c2ccc(C)cc2)n[nH]c1=S` (centres undefined), 12.4%.
Regarding `COc1ccc(-c2nc(CN3CCC(C(=O)NCCN(CC(C)C)CC(C)C)CC3)c(C)o2)cc1OC`, the activity change, negative = inhibition is -0.431%.
As for `CC(/C=C/c1ccccc1)=N\NC(=O)C1CC1(C)c1ccccc1` (centres undefined), the figure is -62.3% (active); as for `CCC1CN(S(=O)(=O)c2cc(-c3cc(C)no3)ccc2C)c2cc(C)ccc2O1` (centres undefined), -36.6%.
Turning to `O=C(NN1C(=O)C2C3C=CC(O3)C2C1=O)c1ccncc1` (centres undefined), the activity change, negative = inhibition is -8.47%.
As for `CCOC(=O)c1sc(-c2cccc([N+](=O)[O-])c2)cc1N`, the figure is 0.0939%; as for `NC1=NC(=O)C(Cc2cccc(Cl)c2Cl)S1` (centres undefined), -8.43%; as for `CCc1ccccc1NC(=O)CSc1nnc(-c2ccccc2)c(-c2ccccc2)n1`, -84.3% (active).
As for `O=C(Nc1ccc2c(c1)OCO2)c1cc(-c2cccc(Cl)c2)on1`, the figure is 11.5%; as for `C#CC(C)(CC)NC(=O)Cn1nnc(-c2ccc(OCc3c(F)cccc3Cl)cc2)n1` (centres undefined), -28.3%; as for `CCC(C)(O)C(=O)OC1C(=O)OC2CC3C(C)=CC(=O)C(O)C3(C)C3C4(O)OCC23C1C(C)C4O` (centres undefined), -96.7% (active).
Next, `Cc1ccc(-c2ccc(CCC(=O)O)n2-c2ccc(C(N)=O)cc2)cc1`: 15%.
On to `O=C(CSc1ccccn1)N1CCN(S(=O)(=O)c2ccc(Cl)cc2)CC1`, for which the activity change, negative = inhibition is -33.6%.
As for `O=C(CN1CCN(Cc2ccc(F)cc2Cl)C1=O)NCc1cccs1`, the figure is -20.5%.
Next, `O=C(NCCc1ccccn1)c1cc(C(=O)C2CCCCC2)c[nH]1`: 24.3%; `Clc1ccc(-c2cc(COc3ccccc3)no2)cc1Cl`: 0.868%; `Cc1oc2ncnc(N3CCOCC3)c2c1C(=O)NCCc1ccccc1`: -27.7%.
Next, `O=C(COC(=O)c1ccccc1F)Nc1cc(S(=O)(=O)N2CCOCC2)ccc1N1CCCC1`: -28.5%; `COc1ccc(OC)c(Cc2cnc3nc(N)nc(N)c3c2C)c1`: -98.1% (active).
Turning to `Cn1sc(=O)c2cc(S(=O)(=O)NC3CC3)ccc21`, the activity change, negative = inhibition was -82.6% (active).
Turning to `CCCCCNC(=O)c1cccnc1SCC(=O)Nc1ccccc1OC`, the activity change, negative = inhibition was -9.93%.
Next, `CSc1ncc(C(=O)NCc2ccccc2Cl)c(C(F)(F)F)n1`: -2.41%; `COc1ccc(-c2nc3c4ccccc4n(CC(=O)Nc4ccc(C(C)=O)cc4)c(=O)n3n2)cc1`: 29.2%.
Next, `Cc1oc2ccc(O)c(CN3CCCCC3)c2c1C(=O)Nc1cccc(C(F)(F)F)c1`: -76.5% (active); `COc1ccc(CCNC(=O)Cn2c(=O)cc(C(F)(F)F)c3c(C)nn(C)c32)c(OC)c1`: 21.9%; `CCOC(=O)c1c(NC(=O)c2cc(-c3ccc(Cl)cc3)on2)sc2c1CCCC2`: 3.67%.
As for `Cc1ncoc1C(=O)N1CCCC(C(=O)c2ccc3c4c(cccc24)CC3)C1` (centres undefined), the figure is -68.2% (active); as for `CC(=O)N1c2ccccc2CC1C(=O)N1CCN(c2ccc(F)cc2)CC1` (centres undefined), 16.1%.
For `CCC(=O)Nc1ccc(C)cc1-c1nc2ccccc2n(Cc2ccccc2)c1=O`, the activity change, negative = inhibition is 13.6%.
In the case of `COc1ccc(C(CCNCc2ccccc2F)c2ccc(F)cc2)cc1` (centres undefined), the activity change, negative = inhibition was -62.4% (active).
Consider `COc1ccccc1NC(=O)CSc1oc(-c2ccco2)nc1S(=O)(=O)c1ccc(Br)cc1`, for which the activity change, negative = inhibition was 12.2%.
Next, `Cc1cccc(NC(=S)N2CCC(O)CC2)c1C`: -32.2%.
Next, `CCCCOc1ccc(C(=O)Nc2cccc(-c3nc4ccccc4o3)c2C)cc1`: -17.8%; `CC(=O)c1ccccc1OCc1ccc(C(=O)c2ccccc2)cc1`: -23.4%; `COc1ccc(-c2cc(=O)oc3cc(OCC(=O)N(C)C4CCS(=O)(=O)C4)ccc23)cc1` (centres undefined): 4.48%.
Next, `COc1ccc(-c2cc(NCc3ccc(F)cc3)n3cnnc3n2)cc1`: -27.8%; `Cn1c(=O)c2c(nc(NCCc3ccccc3)n2Cc2ccccc2Br)n(C)c1=O`: 6.41%; `Cc1cccc(NS(=O)(=O)c2ccc(C)c(C(=O)NCC(c3ccccc3)N(C)C)c2)c1` (centres undefined): -101% (active).
Take `N/C(=N\OC(=O)N1c2ccccc2Sc2ccccc21)c1ccc(Br)cc1`: the activity change, negative = inhibition is -63.7% (active).
Next, `CCOc1ccccc1CNC(=O)c1cnc2c(-c3ccc(OCC)c(OCC)c3)c(C)nn2c1C`: -3.31%.

The values are drawn from PubChem BioAssay AID1259415 (National Center for Advancing Translational Sciences (NCATS), 2018).
